An excerpt weighted towards active compounds, which were near 14% of everything screened.
Lassa entry inh = blocks Lassa virus binding to or entry into cells; Lassa virus pseudotype entry inhibition, cell reporter; Potency, µM (titrated, usually from 37.9 µM), inactives show at the highest dose activity change, negative = inhibition, usual class: inhibitors; 1.2% of 300,000 active; AID 540256; calls by dose curve; tested in HEK293 cells; note: potency is the fitted concentration of half-maximal effect; nearly all actives have a fitted effect of over 50% in size
Marburg entry inh = blocks Marburg virus binding to or entry into cells; Potency, µM (doses to about 37.8 µM), for the others: at the top dose activity change, negative = inhibition, most hits filed as inhibitors; 1.8% of 300,000 active; AID 540276; Marburg virus pseudotyped entry inhibition, cell reporter; calls by dose curve; tested in HEK293 cells; note: potency is the fitted concentration of half-maximal effect
HCMV inh = blocks human cytomegalovirus replication; 4.5% of 410,000 active; AID 1259415; activity change, negative = inhibition, % at 57.5 µM; HFF cells, HCMV-luciferase reporter, 72 h; stronger effect = lower value; in the data active = activity change below about -60%; inconclusive = no clear call, values can overlap the other calls; inactive = above about -39%
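Inhibition of viral replication was scored as loss of reporter luminescence in HFFs infected with HCMV-luciferase (MOI 1 PFU/cell) for 72 h; compounds tested at 2 doses, normalized to buffer and Salinomycin controls.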
Pf growth 48h = inhibits P. falciparum growth in the first generation, 48 h; AID 504832; Potency, µM (highest dose often 28.7 µM), for inactives: at the top dose activity change, negative = inhibition, hits mostly inhibitors; 5.9% of 310,000 active; P. falciparum luciferase growth in erythrocytes, 48 h; note: potency is the fitted concentration of half-maximal effect
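Compounds are pin-transferred into medium, infected erythrocytes (2% hematocrit, 0.1% parasitemia final) are added, and plates sit one parasite generation at 37 C in 5% CO2. Detection reagent is then added and luminescence measured.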
Pf growth 96h = inhibits malaria parasite growth, 96 h; P. falciparum luciferase reporter growth, 96 h; Potency, µM (series often up to 28.7 µM), without a hit: top-dose activity change, negative = inhibition, actives largely listed as inhibitors; 6.9% of 320,000 active; AID 504834; note: potency is the fitted concentration of half-maximal effect
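Luminescence readout: decreased luciferase signal marks inhibited growth of reporter-expressing P. falciparum in infected red cells (2% hematocrit, 0.05% parasitemia final), exposed to compound two generations (96 h, 37 C, 5% CO2).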
HCV inhibitor = HCV inhibition | Huh7.5.1 HCVcc-Cre infection, luciferase reporter, 44 h | Potency, µM (doses to about 41.8 µM), without a hit: at the highest dose activity change, negative = inhibition, actives largely listed as inhibitors | 3.4% of 340,000 active | AID 651820; note: potency is the fitted concentration of half-maximal effect
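Cells (1,000/well) were plated 4 h before compound, then infected with HCVcc-Cre virus (~0.5 moi). After 44 h further culture, infection was read as luciferase luminescence following a 15 min substrate incubation at room temperature.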
An asterisk follows results filed as active; u = inconclusive; x = no result shown; ! = a repeat was not active; [ ] = remark or other dose. Unless noted, calls come from the whole dose curve; as a rule, active = well fitted inhibition curve with a large enough effect; inconclusive = small, poorly fitted or top-dose-only effect, or another doubt; inactive = no such curve, though single readings can be large or run the other way. % is set by controls: 0 for no effect and ±100 for the full control effect.

SMILES | Lassa entry inh | Marburg entry inh | HCMV inh | Pf growth 48h | Pf growth 96h | HCV inhibitor
Clc1ccc2c(c1)C(c1ccccc1Cl)=NCc1nnc(N3CCN(CCOc4ccccc4)CC3)n1-2 | u | u | -35.9 | u | 9.28µM* | u
CN(C)CCNc1ncnc2c1ncn2[C@H]1CN(Cc2cccnc2)C[C@@H](CO)O1 | x | x | 33.4 | x | x | x
Cc1nc(-n2nc(C)c(CCC(C)C)c2C)sc1C(=O)Nc1cccc(Cl)c1C | u | 23.4%[46.1 µM] | 20.5 | x | x | x
COCCNC(=O)c1ccc(N2CC3CC(C2)c2cccc(=O)n2C3)c(NC(=O)c2ccccc2Br)c1 (stereo not drawn) | x | x | 30.6 | x | x | x
CCc1ccc(Nc2nc3c(S(=O)(=O)c4cccc(Cl)c4)nnn3c3ccsc23)cc1 | 4.1%[46.1 µM] | x | 6.0 | x | x | x
Cc1onc(-c2c(Cl)cccc2Cl)c1C(=O)N[C@@H]1C(=O)N2[C@@H]1SC(C)(C)[C@@H]2C(=O)O | x | x | 42.4 | u | -13.1% | 0.501µM*!
CN(C)C(=O)C(CCN1CCC(O)(c2ccc(Cl)cc2)CC1)(c1ccccc1)c1ccccc1 | 4.11µM* | 4.11µM* | -25.0 | 2.94µM* | 2.94µM*! | u
COc1ccc(OC)c(NC(=O)CC2SC(=Nc3ccccc3)N(CCc3ccccn3)C2=O)c1 (stereo not drawn) | 10.6% | u | u | 14.7µM* | 4.65µM* | -15.0%
CCCCCn1c(=O)c(C(=O)Nc2ccccc2)c(O)c2ccccc21 | x | x | 1.7 | 25.7% | 9.4% | 4.2%
C#C[C@]1(O)CC[C@H]2[C@H]3[C@H](CC[C@@]21C)C1=C(CC(=O)CC1)C[C@@H]3C | x | x | x | -5.4% | -25.7% | x
COc1ccc(-c2oc3ccc(-c4ccc(OC)nc4)cc3c2C#CC2(O)CCCCC2)cc1 | x | x | -10.7 | u | 5.86µM* | u
N#Cc1nc(-c2cccc(Cl)c2)oc1NCc1cccnc1 | -12.0% | u | 59.3 | x | u | u
Cc1onc(-c2ccccc2Cl)c1C(=O)N1CCN(Cc2ccc3c(c2)OCO3)CC1 | -5.3%[46.1 µM] | -11.9%[46.1 µM] | 11.5 | -1.8% | 13.1µM* | 1.0%
O=C(Nc1ccccn1)NC1CCCCC1 | 12.0% | u | 21.6 | 42.4% | x | 4.0%
N#Cc1ccccc1NS(=O)(=O)c1ccc(N2CCCCS2(=O)=O)cc1 | -4.1%[46.1 µM] | x | 7.9 | x | x | x
CC(C)(C)OC(=O)C[C@@H]1C/C=C\C[C@H](CC(=O)N(CCO)Cc2ccccc2)C(=O)N2CCC[C@H]2COC1=O | x | x | -0.3 | x | x | 1.12µM*
COc1ccc(CCNC(=O)C/C(C)=N/NC(=O)C2CCCCC2)cc1OC | 2.6% | 4.1% | 3.0 | -3.7% | 8.28µM* | 4.4%
CCOc1ccccc1C(=O)NCC(=O)OCC(=O)c1c(N)n(C)c(=O)n(C)c1=O | x | x | -6.7 | x | x | 16.4%
Cc1ccc(-n2cc(CN3CCC(CO)(Cc4cccc(C(F)(F)F)c4)CC3)cn2)cc1 | u | u | -99.2* | u | u | 11.2µM*
COC(=O)c1ccccc1NC(=O)C(C)NS(=O)(=O)c1ccc(OC)cc1 (stereo not drawn) | -2.2% | u | -7.2 | 1.31µM* | x | 4.8%
CC1(C(=O)NS(=O)(=O)C2CC2)CCCN(C(=O)c2cccc(Cl)c2)C1 (stereo not drawn) | x | x | -21.0 | x | x | x
COc1ccc2ncn(-c3cc(OC(C)c4ccccc4C(F)(F)F)c(C(N)=O)s3)c2c1 (stereo not drawn) | 0.223µM* | x | x | x | x | x
CN(C)c1ccc(P(=O)(OC2CCCCC2)C(Nc2ccccc2)c2cccnc2)cc1 (stereo not drawn) | u | u | -34.3 | 9.28µM* | 2.94µM* | -12.8%
O=C(Cn1c(=O)n(Cc2ccco2)c(=O)c2oc3ccccc3c21)Nc1ccc(F)c(Cl)c1 | -8.5%[46.1 µM] | x | 2.3 | x | x | x
CCOC(=O)c1c(C)[nH]c(C(=O)Nc2ccc(C)c(Cl)c2)c1C | 6.5% | 7.1% | x | -54.7% | u | -1.9%
Cc1cc(C)c2nc(C)cc(Nc3ccc(C(=O)N(C)C)cc3)c2c1 | x | x | x | u | 4.1% | 5.6%
CCC1Oc2ccc(Cl)cc2N(CC(=O)NCCc2ccc(Cl)cc2)C1=O (stereo not drawn) | 1.6%[46.1 µM] | x | -22.7 | x | x | x
Cc1nc(C)c(C(=O)N2CCCC(C(=O)c3ccc(Cl)cc3C)C2)s1 (stereo not drawn) | x | x | -15.8 | -19.3% | 13.1µM* | 5.8%
COc1ccc(C)cc1S(=O)(=O)N1CCC(C(=O)NCCC2=CCCCC2)CC1 | -3.8% | -14.9% | 40.5 | u | x | -8.9%

Screening results as filed in PubChem BioAssay.
